The values below come from PubChem BioAssay (NCI).

About 83,000 compounds went through this panel and 20% of them were active in at least one assay; those are over-represented in the sample as a whole.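 Compound tested at a single concentration for 48 hours in 96-well plates; a percent growth value below 10 was scored as active.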 Values without a mark were called inactive. The source made the active and inactive calls.

The experiment has as its system HL-60(TB) leukemia. The experiment in a line: NCI-60 one-dose screen, 48 h (100 = growth as untreated, 0 = no growth, -100 = all killed). The settings on record: 10 µM unless noted.
As to `O=C1ON=[N+](c2ccc(Cc3ccc([N+]4=NOC(=O)C4CN4CCOCC4)cc3)cc2)C1CN1CCOCC1` (stereo not given), the growth was 86.4%.
In the case of `Cc1nc2sc(C(=O)Nc3cccc(Br)c3)c(N)c2cc1C(=O)c1ccc(C(F)(F)F)cc1`, the growth was 98.7%.
As for `Cn1ccnc1C(=O)/C=C/c1ccc(CC(=O)NC2CCCCC2)cc1`, the growth is 68.1%.
On to `CNC(=O)c1cc(Oc2ccc3c(c2)sc2nc(-c4ccc(NC(=O)[C@@H](NC(=O)OC)C(C)C)cc4)cn23)ccn1`, for which the growth was 51.1%.
In the case of `C=C1C(=O)O[C@H]2[C@H]1CC/C(Cn1cc(-c3ccc(F)cc3)nn1)=C\CC[C@@]1(C)O[C@@H]21`, the growth is -18.8% (active).
Take `O=C1c2ccccc2-c2c1c1c(NCCCO)nc3ccccc3c1n2Cc1ccccc1`: the growth is 48.9%.
`CCc1ccc2c(c1)N(CCO)C1=C(C(=O)OC1)C2c1cccc(Cl)c1` (stereo not given): the growth was -19.4% (active).
As for `O=C(CCCCCCCC(=O)N1CCCCC1)N1CCCCC1`, the figure is 94.5%.
Consider `COc1ccc(C2CC(c3ccc4ccccc4c3)=NN2c2nc(O)c(C3=c4cc(Cl)ccc4=NC3=O)s2)cc1` (stereo not given), for which the growth was -6.68% (active).
As for `CCN1CCN(c2nc(NNC(=O)Cc3ccccc3)nc(N3CCN(C(c4ccccc4)c4ccccc4)CC3)n2)CC1`, the growth was -53.9% (active).
For `Cc1ccc(C2CC(c3ccc(Nc4ccnc5cc(Cl)ccc45)cc3)=NN2C=O)cc1` (stereo not given), the growth is 9.36% (active).
Regarding `CNC(=O)c1cc(Oc2ccc3c(c2)sc2nc(-c4ccc(NC(C)=O)cc4)cn23)ccn1`, the growth is 44.2%.
With `COc1ccc(-c2oc(=O)ccc2-c2cc(OC)c(OC)c(OC)c2)cc1O`, the growth is -58.9% (active).
Take `COc1ccc(N2C(=O)C(Oc3ccccc3)C2c2ccc(C)cc2)cc1` (stereo not given): the growth was 85.4%.
For the compound `Clc1ccc2c(NCCCN3CCN(c4nc(-n5ccnc5)nc5ccccc45)CC3)ccnc2c1`, the growth is 52.7%.
With `COc1ccc(/C=C2\Oc3cc(OCCCCN4CCCC4)ccc3C2=O)cc1`, the growth is 92.1%.
Take `N=C1C(c2nc3ccccc3s2)=C(O)CN1c1cc(Cl)cc(Cl)c1`: the growth was 35.5%.
For the compound `Cn1cc(-c2csc(-c3cn(C(=O)OC(C)(C)C)c4ccccc34)n2)c2ccnc(Cl)c21`, the growth was 67.5%.
As to `Cc1ccc(-c2csc3nc(C)c(CCCl)c(=O)n23)cc1`, the growth is 107%.
As to `COc1ccc(-c2cc(-c3cc(-c4ccc(OC)cc4)nc(N)n3)nc(N)n2)cc1`, the growth is 83.6%.
`Cc1nn(-c2ccc(-c3ccc(OC(F)(F)F)cc3)cc2)c2nc(-c3ccccc3)nc(N)c12`: the growth is 100%.
`CC(=O)OC1Oc2cc(C)c(C)cc2-c2oc(=O)c(-c3ccc(F)cc3)cc21` (stereo not given): the growth is 12.5%.
In the case of `CC(=O)C1CCC2C3CC(F)C4=CC(=O)CCC4(C)C3C(O)CC12C` (stereo not given), the growth is 94.2%.
Turning to `O=C(Nc1ccccc1O)c1ccc(NS(=O)(=O)c2cccc3cccnc23)cc1`, the growth is -12.2% (active).
`c1ccc(-c2nc(N3CCCNCC3)c3nc(-c4ccccc4)oc3n2)cc1`: the growth was -34.6% (active).
As for `C=CCNC(=S)NN`, the figure is 119%; as for `O=C1/C(=C\c2ccc([N+](=O)[O-])cc2)CS(=O)(=O)C/C1=C/c1ccc([N+](=O)[O-])cc1`, -38.4% (active); as for `COc1ccc2ncccc2c1Cc1c(OC)ccc2ncccc12`, 42.3%.
As for `CC(=O)Oc1c(C)c(OC(C)=O)c2c(c1C(C)=O)OC1CC(=O)C(C(C)=O)=C(O)C21C` (stereo not given), the figure is 79.4%; as for `NC(=O)c1c(NC(=O)COC(=O)Cc2ccccc2F)sc2c1CCC2`, 135%; as for `CC1=NN(c2ccccc2)C(=O)/C1=C\N1CC(=O)NC1=S`, 103%.
On to `O=C(O)CC(C(=O)O)/C(=C\c1ccccc1)c1ccccc1` (stereo not given), for which the growth was 107%.
As for `CC1=CC(=O)C=CC1=Nc1ccc(N(C)C)cc1`, the figure is -1.75% (active); as for `C=C1C(=O)O[C@H]2[C@H]1CC/C(COC(=O)/C=C\C(=O)NCc1ccc(Cn3c(=O)sn(CCCI)c3=O)cc1)=C\CC[C@@]1(C)O[C@@H]21`, -36.6% (active).
Regarding `CN(C)CCOc1nc2c3cc([N+](=O)[O-])ccc3nn2c2ccccc12`, the growth is 11.7%.
With `CCNC(=S)n1nc(SC)c(C(=O)OCC)c1N`, the growth was 100%.
Turning to `O=[N+]([O-])/C(=C\c1ccco1)c1ccccc1Cl`, the growth is 81.6%.
As for `FC(F)(F)c1ccc(/C=N/Nc2nnc3n2N=C(c2ccc(Cl)cc2)CS3)cc1`, the figure is 93.3%; as for `O=S(=O)(NCCCNc1nccc(-c2c(-c3cccc(O)c3)nc3occn23)n1)c1ccc(Cl)cc1`, 56.1%.
As to `Fc1cc(-c2nnc3n2NC(=Nc2ccc(Cl)cc2)CS3)c(Cl)cc1Cl`, the growth was 94.1%.
